# Bioassay records from PubChem BioAssay.
# This is a sample that favours compounds with a hit; in the whole collection about 28% have one here.
# CYP2C19 inhib: inhibitors of human CYP2C19 | AID 778 | P33261 | hit rate 21% among 96,000 | inhibition, % at 5 µM | CYP2C19 Supersomes, luciferin-H EGE luminescence, 30 min;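 active = CYP2C19 inhibition above a set limit at 5 µM in the primary screen, cut at about 50% in these data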;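 also: plate controls were negative control wells for no effect and 2.5 mM tranylcypromine positive control for full effect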
# CYP2C9 inhib: human CYP2C9 inhibition; P11712; CYP2C9 Supersomes, luciferin-H conversion, luminescence; inhibition, % at 5 µM; hit rate 20% among 96,000; AID 777;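 active = blocking of liver enzyme CYP2C9 beyond about 50% at 5 µM, limit read from the data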
# Target sequence (P11712 whole entry, looked up): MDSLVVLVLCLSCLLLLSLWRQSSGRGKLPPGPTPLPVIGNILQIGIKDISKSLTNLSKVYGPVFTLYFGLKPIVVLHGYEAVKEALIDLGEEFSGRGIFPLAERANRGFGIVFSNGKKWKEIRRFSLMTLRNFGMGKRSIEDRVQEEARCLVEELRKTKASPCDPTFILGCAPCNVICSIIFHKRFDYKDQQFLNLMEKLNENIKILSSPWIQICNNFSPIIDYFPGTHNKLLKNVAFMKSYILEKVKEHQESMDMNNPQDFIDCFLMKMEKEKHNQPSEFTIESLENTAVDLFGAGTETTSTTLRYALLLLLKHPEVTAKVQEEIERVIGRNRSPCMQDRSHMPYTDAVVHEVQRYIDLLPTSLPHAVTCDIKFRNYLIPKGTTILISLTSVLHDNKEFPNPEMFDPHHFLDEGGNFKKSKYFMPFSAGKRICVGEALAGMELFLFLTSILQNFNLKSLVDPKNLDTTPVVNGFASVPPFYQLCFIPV
# DAT uptake mod: human DAT dopamine uptake with cocaine, either direction | Q01959 | B-score at 10 µM | LLC-PK1 hDAT cells, [14C]-dopamine uptake with cocaine IC80; actives deviate in either direction | hit rate 1.3% among 110,000 | AID 449768;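 active = Z score or B-score, a plate-position-corrected score, falls beyond the plate's 99.7% confidence bounds, in either direction; inactive = both scores lie inside the 99.7% bounds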;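 also: scored against the spread of the other compound wells on the same plate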
# CYP2C9 activ: increases human cytochrome P450 2C9 activity. recombinant CYP2C9, luciferin-H conversion, luminescence; hits give high values; factor 1 = untreated enzyme, 0 = blocked. activation factor at 5 µM. hit rate 1.4% among 96,000. AID 1024;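 active = activation factor of 2 or more for CYP2C9 at a 5 µM dose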;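 also: 0 = sulfaphenazole-blocked wells and 1 = vehicle-only wells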
# CYP2C19 act: increases human CYP2C19 enzyme activity; AID 1025; recombinant CYP2C19, luciferin-H EGE luminescence; hits give high values; 0 = fully inhibited enzyme, 1 = untreated enzyme; P33261; 96,000 tested, under 10 active; activation factor at 5 µM;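 active = activation factor of at least 2 at 5 µM in the primary screen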;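 also: 0 = wells with 2.5 mM tranylcypromine and 1 = vehicle-only wells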
# D1 mod: allosteric modulators of human D1 dopamine receptor. hit rate 5.9% among 58,000. HEK293 D1, CRE-luciferase, dopamine EC30 potentiation; actives deviate in either direction. B-score at 10 µM. P21728;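 active = luminescence count or its row- and column-corrected plate score outside the 99.7% band of the plate's sample wells, on either side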
# Active calls of the source: *; nt = no result shown.
SMILES,CYP2C19 inhib,CYP2C9 inhib,DAT uptake mod,CYP2C9 activ,CYP2C19 act,D1 mod
CCOC(=O)c1nn(-c2ccc(Br)cc2)cc1C(=O)c1cccc2ccccc12,28,-20,1,1.2,0.7,nt
CNC(=O)c1sccc1SCc1c(Cl)cccc1Cl,38,12,0.18,0.9,0.6,nt
O=c1[nH]nc2n1CCCCC2,-2,-10,0.51,1.1,1,nt
CCOc1ccc(OCC(=O)Nc2ccc(OC)cc2)cc1,38,24,-0.089,0.8,0.6,nt
CN(C)c1ccc(NC(=O)CSCc2nc3c(nnn3Cc3ccc(F)cc3)c(=O)[nH]2)cc1,44,59*,0.013,0.4,0.6,-0.15
COc1ccccc1CNC(=O)CCn1c(=O)oc2ccccc21,72*,-43,0.96,1.4,0.3,0.94
Cc1c(O)cccc1C(=O)N[C@@H](CSc1ccccc1)[C@H](O)CN1C[C@H]2CCCC[C@H]2C[C@H]1C(=O)NC(C)(C)C,nt,nt,0.31,nt,nt,nt
CCCCOc1ccc(-c2nnc(-c3ccncc3)o2)cc1,96*,54*,0.96,0.5,0,-0.042
Cc1ccc(C(=O)N2CC(C)OC(C)C2)c(Cl)c1 (stereo not given),20,-5,0.12,1.1,0.8,nt
COc1cc(N=c2ssnc2Cl)cc(OC)c1OC,-4,89*,0.01,0.1,1,-1.2
COc1ccc(N2CCN(Cc3nc4c(c(=O)[nH]c(=O)n4C)n3Cc3cccc(Cl)c3)CC2)cc1,nt,nt,1.5,nt,nt,nt
COc1ccc(-c2nnc(SCC(=O)N3CCOCC3)o2)cc1,4,1,-1.1,1,1,-0.42
Brc1ccc(CN2CCN(c3ccccn3)CC2)s1,99*,90*,-0.53,0.1,0,nt
C=CCN(CC=C)C(=O)C(=O)c1cc(C)n(-c2ccc([N+](=O)[O-])cc2)c1C,98*,44,nt,0.6,0,nt
COc1ccc(-n2nnnc2SC(C)C(N)=O)cc1 (stereo not given),38,14,-5.2*,0.9,0.6,0.074
O=C(O)c1ccccc1C(=O)OCCCCOC(=O)c1ccccc1C(=O)O,-6,5,0.066,0.9,1.1,0.38
CCOC(=O)Cc1csc(NC(=O)CC(C)(C)C)n1,3,-1,0.047,1,1,nt
c1ccc2c(c1)CCN(c1ncnc3c1[nH]c1ccccc13)C2,95*,95*,-1.6,0.1,0,nt
C(=C\c1ccccc1)/CN1CCN(Cc2ccc3c(c2)OCCO3)CC1,10,-17,-0.77,1.2,0.9,0.21
CC1CCN(C(=O)CN2C(=O)C(C)(C)Oc3ccc(C(=O)NC4CCCC4)cc32)CC1,14,49,0.1,0.5,0.9,0.036
COC(=O)c1ccc(NC(=O)c2cccc(Cl)c2)o1,18,25,0.74,0.7,0.8,nt
CC1=C(C(=O)OCc2ccccc2)C(c2ccco2)C2=C(CC(C)(C)CC2=O)N1 (stereo not given),63*,67*,-0.33,0.3,0.4,-1.4
CCOC(=O)N1CCN(C(=O)c2ccc3c(=O)n(CCc4ccccc4)c(=O)[nH]c3c2)CC1,49,17,-0.15,0.8,0.5,-0.18
Cc1nn(C)c(C)c1CN(C)S(=O)(=O)c1ccc2ccccc2c1,nt,nt,-1.5,nt,nt,nt
Cc1[nH]c2c(Br)cccc2c1[C@H]1[C@@H](CC#N)C1(C)C,45,55*,2,0.4,0.6,nt
SMILES,CYP2C19 inhib,CYP2C9 inhib,DAT uptake mod,CYP2C9 activ,CYP2C19 act,D1 mod
CCOC(=O)c1c(C)[nH]c(C(=O)Cn2nnc(-c3ccc(Cl)cc3)n2)c1C,5,4,0.9,1,1,0.86
CCOc1ccccc1NC(=O)c1ccc2nccnc2c1,2,-114,0.029,2.1*,1,-0.09
Cc1ccc(NC(=O)c2ccccc2F)nc1,17,3,0.016,1,0.8,-3*
O=C(C/C=N/OCc1ccc(F)cc1Cl)c1cnc(-c2ccccc2)s1,53*,45,0.45,0.5,0.5,nt
CC(C)CCN1C(=O)c2ccccc2C1C(=O)NCc1cccnc1 (stereo not given),62*,19,-0.56,0.8,0.4,nt
COC(=O)C(Cc1cnc(Cl)s1)(C(=O)OC)c1ccccc1[N+](=O)[O-],94*,65*,-0.29,0.3,0.1,nt
CC(=O)Nc1ccc(NC(=O)C2CCN(c3c(Cc4ccccc4)c(C)nc4ncnn34)CC2)cc1,nt,nt,-1.4,nt,nt,nt
